Data: PubChem BioAssay (NCI)
Compounds without any hit were thinned out: in the full panel of roughly 83,000, 20% have a hit.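 Each cell line was grown in a 96-well plate and treated with one concentration of compound for 48 hours. Values below 10 were considered active.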 The source made the active and inactive calls.

Columns and labels:
Assay in all cases: NCI-60 one-dose screen, 48 h (100 = growth as untreated, 0 = no growth, -100 = all killed)
Details in all cases: 10 µM unless noted
SK-MEL-2 melanoma = system: SK-MEL-2 melanoma
EKVX NSCLC = system: EKVX NSCLC
SN12C renal = system: SN12C renal
UO-31 renal = system: UO-31 renal
ACHN renal = system: ACHN renal
CAKI-1 renal = system: CAKI-1 renal
A498 renal = system: A498 renal
CCRF-CEM leukemia = system: CCRF-CEM leukemia
MOLT-4 leukemia = system: MOLT-4 leukemia
TK-10 renal = system: TK-10 renal

Measured: growth

CC/C=C\C[C@@H](O)C/C=C1/C(=O)C=C[C@H]1C/C=C\CCCC(=O)OC
inactive: SK-MEL-2 melanoma 77.9% | EKVX NSCLC 88.2% | UO-31 renal 16.9% | ACHN renal 26.8% | CAKI-1 renal 17.9% | A498 renal 97.4%
active: SN12C renal -29.5% | CCRF-CEM leukemia -9.05% | MOLT-4 leukemia -4.62%

CSc1nc2ccc(C)cc2cc1/C=N/O
inactive: SK-MEL-2 melanoma 74.7% | EKVX NSCLC 67.8% | SN12C renal 91.9% | UO-31 renal 66.4% | TK-10 renal 101% | CAKI-1 renal 80.4% | A498 renal 85.2% | CCRF-CEM leukemia 105% | MOLT-4 leukemia 83%

C#Cc1cccc(NC(=O)c2ccc(NC(=O)C=C)cc2)c1
active: UO-31 renal -67.2% [8.25 µM]
inactive: SK-MEL-2 melanoma 79.3% [8.25 µM] | EKVX NSCLC 102% [8.25 µM] | SN12C renal 67.5% [8.25 µM] | ACHN renal 63.8% [8.25 µM] | CAKI-1 renal 63.2% [8.25 µM] | A498 renal 40.8% [8.25 µM] | CCRF-CEM leukemia 71.5% [8.25 µM] | MOLT-4 leukemia 76.8% [8.25 µM]

O=c1ccc(N=Nc2ccc([N+](=O)[O-])cc2)ccc1O
active: EKVX NSCLC 5.14% | SN12C renal 4.86%
inactive: SK-MEL-2 melanoma 28.1% | UO-31 renal 17.1% | ACHN renal 16.5% | CAKI-1 renal 20.2% | A498 renal 103% | CCRF-CEM leukemia 34.5% | MOLT-4 leukemia 18.6%

CCN(CC)CCCNc1nc2ccccc2c2c(=O)c3cc(Cl)ccc3sc12
inactive: SK-MEL-2 melanoma 108% | EKVX NSCLC 79.1% | SN12C renal 66.9% | UO-31 renal 33.8% | TK-10 renal 68.7% | CAKI-1 renal 23% | A498 renal 41.4% | CCRF-CEM leukemia 11.7%
active: MOLT-4 leukemia 5.32%

c1ccc(-c2nc3nonc3nc2-c2ccccc2)cc1
active: A498 renal -10.9%
inactive: SK-MEL-2 melanoma 79% | EKVX NSCLC 67% | SN12C renal 68.7% | UO-31 renal 36.3% | ACHN renal 53.9% | CAKI-1 renal 51% | CCRF-CEM leukemia 80.7% | MOLT-4 leukemia 70.9%

COc1cc(CCCO)c(OC)c(OC)c1OC
inactive: SK-MEL-2 melanoma 118% | EKVX NSCLC 105% | SN12C renal 99.6% | UO-31 renal 90.4% | ACHN renal 106% | CAKI-1 renal 92.3% | A498 renal 83.6% | CCRF-CEM leukemia 108% | MOLT-4 leukemia 110%

Cc1ccc(/C=C(\C#N)n2nc3cccc(F)c3n2)cc1
inactive: SK-MEL-2 melanoma 95.5% | EKVX NSCLC 83.5% | SN12C renal 95.3% | UO-31 renal 72.3% | TK-10 renal 90.8% | CAKI-1 renal 58.8% | A498 renal 56% | CCRF-CEM leukemia 104% | MOLT-4 leukemia 102%

Cc1ccc(-c2nc(SCC(=O)Nc3nc(-c4ccc(Cl)cc4)cs3)[nH]c(=O)c2C#N)cc1
inactive: SK-MEL-2 melanoma 82.9% | EKVX NSCLC 101% | SN12C renal 110% | UO-31 renal 88.4% | CAKI-1 renal 96.1% | A498 renal 85.2% | CCRF-CEM leukemia 103% | MOLT-4 leukemia 90.4%

CCCCCCN(CCCCCC)c1ccc(/C=C2/SC(=O)NC2=O)c(C)c1
inactive: SK-MEL-2 melanoma 83% | EKVX NSCLC 79.1% | UO-31 renal 64.1% | TK-10 renal 108% | ACHN renal 93.4% | CAKI-1 renal 84.1% | A498 renal 82.9% | CCRF-CEM leukemia 73% | MOLT-4 leukemia 75.1%

O=C(Nc1ccc(Cl)cc1F)c1cc(Cl)ccc1O
inactive: CCRF-CEM leukemia 15.8%
active: SK-MEL-2 melanoma -28.3% | EKVX NSCLC 5.1% | SN12C renal -11% | UO-31 renal -14.6% | ACHN renal -1.72% | CAKI-1 renal 1.59% | A498 renal -51.8% | MOLT-4 leukemia -42.4%

CCN1C(=O)N(CC)C2Nn3c(s/c(=C\c4ccc([N+](=O)[O-])cc4)c3=O)=NC21 (stereo not drawn)
inactive: SK-MEL-2 melanoma 110% | EKVX NSCLC 73.3% | SN12C renal 79.7% | UO-31 renal 55.1% | ACHN renal 74.9% | CAKI-1 renal 79.8% | A498 renal 53.2% | CCRF-CEM leukemia 40.6% | MOLT-4 leukemia 61.7%

Nc1ccc(Sc2ccc([N+](=O)[O-])c3nonc23)cc1
inactive: SK-MEL-2 melanoma 96.1% | EKVX NSCLC 92.5% | SN12C renal 93.7% | UO-31 renal 65.6% | ACHN renal 23% | CAKI-1 renal 103% | A498 renal 80.2% | CCRF-CEM leukemia 27.7% | MOLT-4 leukemia 26.8%

O=c1c2cc(F)cc(Cl)c2sc2c(NCCCNCCO)nc3ccccc3c12
inactive: SK-MEL-2 melanoma 107% | EKVX NSCLC 88.2% | SN12C renal 83.4% | UO-31 renal 59.8% | ACHN renal 83.8% | CAKI-1 renal 71.2% | A498 renal 56.2% | CCRF-CEM leukemia 15.8% | MOLT-4 leukemia 60.6%

CCOC(=O)CC1C(COC(=O)NC)OC(n2cnc3c(NC(=O)Nc4ccccc4)ncnc32)C1O[Si](C)(C)C(C)(C)C (stereo not drawn)
inactive: SK-MEL-2 melanoma 60% | EKVX NSCLC 67.5% | SN12C renal 34.8% | UO-31 renal 41.9% | ACHN renal 25.8% | CAKI-1 renal 60.8% | A498 renal 77.4% | CCRF-CEM leukemia 57.4% | MOLT-4 leukemia 34.3%

OC(c1ccccc1)C(NC(Cc1ccccc1)c1ccccc1)c1ccccc1 (stereo not drawn)
inactive: SK-MEL-2 melanoma 93.1% | EKVX NSCLC 92% | SN12C renal 87.1% | UO-31 renal 72.2% | ACHN renal 90.7% | CAKI-1 renal 77.4% | A498 renal 74.6% | CCRF-CEM leukemia 93.3% | MOLT-4 leukemia 71.2%

COc1ccc(N2C(=O)C(Oc3ccccc3)C2c2ccc(C)cc2)cc1 (stereo not drawn)
inactive: SK-MEL-2 melanoma 106% | EKVX NSCLC 88.8% | SN12C renal 104% | UO-31 renal 91.9% | ACHN renal 95.7% | CAKI-1 renal 93% | A498 renal 77.9% | CCRF-CEM leukemia 101% | MOLT-4 leukemia 101%

CCCCNC(=O)Oc1ccc(/C(=C(\C)c2ccc(Cl)cc2)c2ccc(OCCN(CC)CC)cc2)cc1
inactive: SK-MEL-2 melanoma 117% | EKVX NSCLC 75% | SN12C renal 75.4% | UO-31 renal 47.8% | ACHN renal 93.7% | CAKI-1 renal 81.4% | A498 renal 71% | CCRF-CEM leukemia 64.4% | MOLT-4 leukemia 58.4%

C=CCc1cc(C)ccc1NC(C(=O)NCC(=O)OC)c1ccccc1 (stereo not drawn)
inactive: SK-MEL-2 melanoma 96.4% | EKVX NSCLC 93.9% | SN12C renal 91.4% | UO-31 renal 80.6% | ACHN renal 98.5% | CAKI-1 renal 88.1% | A498 renal 94.6% | CCRF-CEM leukemia 105% | MOLT-4 leukemia 97.1%

Cc1ccc(/C=C2\Oc3ccc(O)c(O)c3C2=O)cc1
inactive: SK-MEL-2 melanoma 87.6% | EKVX NSCLC 19.7% | SN12C renal 62.8% | UO-31 renal 13.5% | TK-10 renal 98% | CAKI-1 renal 34.4% | A498 renal 70.2% | CCRF-CEM leukemia 15.6% | MOLT-4 leukemia 29.6%

COc1cc(C2CC(c3cccc(Br)c3)=NN2C(C)=O)cc(OC)c1OC (stereo not drawn)
active: UO-31 renal -27.7%
inactive: SK-MEL-2 melanoma 59.1% | EKVX NSCLC 52.7% | SN12C renal 41.8% | CAKI-1 renal 39.1% | A498 renal 19.1% | CCRF-CEM leukemia 14.9% | MOLT-4 leukemia 19%

C=C(C)[C@@H]1CC[C@]2(N=C=O)CC[C@]3(C)[C@H](CC[C@@H]4[C@@]5(C)Cc6c([nH]c7ccccc67)C(C)(C)[C@@H]5CC[C@]43C)[C@@H]12
inactive: SK-MEL-2 melanoma 108% | EKVX NSCLC 89% | SN12C renal 72.4% | UO-31 renal 64.8% | ACHN renal 99% | CAKI-1 renal 69.9% | A498 renal 137% | CCRF-CEM leukemia 67.6% | MOLT-4 leukemia 61.4%

O=C(S)CNC(=O)c1ccccc1
inactive: SK-MEL-2 melanoma 101% | EKVX NSCLC 95.8% | SN12C renal 95.6% | UO-31 renal 76.5% | ACHN renal 103% | CAKI-1 renal 90.7% | A498 renal 83.5% | CCRF-CEM leukemia 89.9% | MOLT-4 leukemia 87.7%

O=c1c2cc(F)ccc2sc2c(NCCCNCCO)nc3ccc(F)cc3c12
inactive: SK-MEL-2 melanoma 97.3% | EKVX NSCLC 75.4% | SN12C renal 66.1% | UO-31 renal 31.1% | ACHN renal 46.9% | CAKI-1 renal 27.1% | A498 renal 26.9% | CCRF-CEM leukemia 15.1% | MOLT-4 leukemia 18.8%

CCn1cnc2c1c(=O)[nH]c(=O)n2CC1CCC(CNS(=O)(=O)c2ccc(OC3CCOCC3)c(F)c2)CC1 (stereo not drawn)
inactive: SK-MEL-2 melanoma 74.8% | EKVX NSCLC 68.1% | SN12C renal 62.9% | UO-31 renal 55.2% | ACHN renal 72.2% | CAKI-1 renal 46.2% | A498 renal 67.1% | CCRF-CEM leukemia 52.6% | MOLT-4 leukemia 63%

BrCCCc1n(Cc2ccc3ccccc3c2)c2ccccc2[n+]1Cc1ccc2ccccc2c1
inactive: UO-31 renal 52.8%
active: SK-MEL-2 melanoma -50.8% | EKVX NSCLC -10.7% | SN12C renal -92.8% | ACHN renal 5.29% | CAKI-1 renal -90.7% | A498 renal -32.5% | CCRF-CEM leukemia -41.6% | MOLT-4 leukemia -35.9%

Cc1nc2ccccc2c(/C=C/c2ccc(Cl)cc2)c1C(=O)/C=C/c1ccc(C(F)(F)F)cc1
active: SK-MEL-2 melanoma -31.9% | EKVX NSCLC -60.1% | SN12C renal -70.7% | UO-31 renal -100% | ACHN renal -100% | CAKI-1 renal -95.4% | A498 renal -89.5% | CCRF-CEM leukemia 8.6% | MOLT-4 leukemia 0.0825%

Cc1cc2[nH]c(=O)c3c4ncccc4cn3c2cc1C
inactive: SK-MEL-2 melanoma 93.8% | EKVX NSCLC 60.9% | SN12C renal 39.3% | UO-31 renal 37.1% | ACHN renal 32.2% | A498 renal 105% | CCRF-CEM leukemia 21.7% | MOLT-4 leukemia 19.4%
active: CAKI-1 renal -24.7%

CN(C(=O)NCc1cccc(F)c1Cl)[C@H](COC(=O)Nc1cc2ccccc2cn1)CC(O)CO (stereo partly drawn)
inactive: SK-MEL-2 melanoma 113% | EKVX NSCLC 77.4% | UO-31 renal 51.8% | TK-10 renal 101% | ACHN renal 107% | CAKI-1 renal 25.8% | A498 renal 54.7% | CCRF-CEM leukemia 64.9% | MOLT-4 leukemia 94.9%

NCCOc1ncccc1/C=C1\C2C=CC=CC2C2C=CC(F)=CC12 (stereo not drawn)
active: SN12C renal -3.7% | UO-31 renal -0.645% | ACHN renal -34% | CCRF-CEM leukemia 3.62% | MOLT-4 leukemia 0.118%
inactive: SK-MEL-2 melanoma 113% | TK-10 renal 41.7% | CAKI-1 renal 25% | A498 renal 17.2%
